DT40 TDP1 no CPT: qHTS for Inhibitors of human tyrosyl-DNA phosphodiesterase 1 (TDP1): qHTS in cells in absence of CPT; Potency, µM (titrated, usually from 46.2 µM), inactives show at the top dose activity change, negative = growth inhibition, usual class: inhibitors; DT40 Tdp1-/- hTDP1 cells, no CPT, ATP luminescence, 48 h; actives 15% (n = 420,000); also: potency is read from the fitted curve at half-maximal effect; % is scaled to controls: 0 for no effect and ±100 for the full control effect; nearly all actives have a fitted effect of over 55% in size
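Chicken DT40 Tdp1-/- cells stably complemented with human TDP1 were seeded at 400 cells/well with DMSO in place of 20 nM camptothecin. After compound pinning, cells grew at least 48 hr at 37 °C; viability read by CellTiter-Glo luminescence.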
IL-1B inflam inh: qHTS for Inhibitors of Inflammasome Signaling: IL-1-beta AlphaLISA Primary Screen. AID 743279, 2014. THP-1 LPS/ATP IL-1B secretion, AlphaLISA, 16 h; stronger effect = lower value. activity change, % at 57.5 µM. actives 4.7% (n = 360,000); in the data active = activity change below about -50%; inconclusive = mostly about -30% to -49%; also: % is scaled to controls: 0 for no effect and ±100 for the full control effect
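THP-1 cells pretreated 1 hr with compounds (up to 57.5 uM final), then stimulated with LPS (250 ng/mL final) plus ATP (1.25 mM final); secreted IL-1B measured by AlphaLISA after 16 hr, decreased signal indicating inhibition.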
HepG2 tox: qHTS for Inhibitors of TGF-b: Cytotox Counterscreen. Potency, µM (top dose mostly 46.1 µM), for the others: at the highest dose activity change, negative = cytotoxicity, usual class: cytotoxic. actives 0.76% (n = 410,000). HepG2 CAGA-GFP viability, ATP luminescence, 18 h; also: potency is read from the fitted curve at half-maximal effect
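HepG2 CAGA-GFP cells (1000/well, DMEM with 1% FBS) received compound, then TGF-beta at 500 pg/mL final, and were incubated 18 hours at 37 degrees C. Viability was read by CellTiter-Glo luminescence. Media-only wells were set as complete cell-killing and DMSO as no toxicity.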
TGFb inhibitor: qHTS for Inhibitors of TGF-b; actives 1.2% (n = 410,000); Potency, µM (highest dose often 46.1 µM), without a hit: at the top dose activity, negative = inhibition, most hits filed as inhibitors; HepG2 CAGA-GFP TGF-b/SMAD3 reporter, GFP fluorescence, 18 h; TGF-beta stimulated, 500 pg/mL final; AID 588855, 2011; also: potency is read from the fitted curve at half-maximal effect; % is scaled to controls: 0 for no effect and ±100 for the full control effect; nearly all actives have a fitted effect of over 65% in size
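TGF-beta reporter screen: HEPG2 CAGA-GFP, 1% FBS, 500 pg/mL TGF-beta final, 18 h; per-cell GFP summed per well; curves fitted and categorized by class.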
DT40 TDP1 CPT: qHTS for Inhibitors of human tyrosyl-DNA phosphodiesterase 1 (TDP1): qHTS in cells in presence of CPT; AID 686979, 2013; Potency, µM (highest dose often 46.2 µM), inactives show at the highest dose activity change, negative = growth inhibition, usual class: inhibitors; actives 12% (n = 420,000); chicken DT40 Tdp1-/-;hTDP1 cells + 20 nM CPT, ATP luminescence, 48 h; also: potency is read from the fitted curve at half-maximal effect; % is scaled to controls: 0 for no effect and ±100 for the full control effect; nearly all actives have a fitted effect of over 55% in size
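Chicken DT40 Tdp1-/- cells stably complemented with human TDP1 were seeded at 400 cells/well in medium containing 20 nM camptothecin, exposed to pin-transferred compounds, and grown at 37 °C for at least 48 hr. Viability was read as ATP luminescence.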
TDP1 inh: qHTS Assay for Inhibitors of Tyrosyl-DNA Phosphodiesterase (TDP1) | Tyrosyl-DNA phosphodiesterase 1 (Homo sapiens), Q9NUW8 | recombinant TDP1, AlphaScreen DNA substrate cleavage | Potency, µM (titrated, usually from 130 µM), for inactives: at the top dose activity change, negative = inhibition, most hits filed as inhibitors | actives 0.28% (n = 350,000) | AID 485290, 2010; also: potency is read from the fitted curve at half-maximal effect; % is scaled to controls: 0 for no effect and ±100 for the full control effect; nearly all actives have a fitted effect of over 40% in size
Target sequence (Q9NUW8 whole entry, looked up): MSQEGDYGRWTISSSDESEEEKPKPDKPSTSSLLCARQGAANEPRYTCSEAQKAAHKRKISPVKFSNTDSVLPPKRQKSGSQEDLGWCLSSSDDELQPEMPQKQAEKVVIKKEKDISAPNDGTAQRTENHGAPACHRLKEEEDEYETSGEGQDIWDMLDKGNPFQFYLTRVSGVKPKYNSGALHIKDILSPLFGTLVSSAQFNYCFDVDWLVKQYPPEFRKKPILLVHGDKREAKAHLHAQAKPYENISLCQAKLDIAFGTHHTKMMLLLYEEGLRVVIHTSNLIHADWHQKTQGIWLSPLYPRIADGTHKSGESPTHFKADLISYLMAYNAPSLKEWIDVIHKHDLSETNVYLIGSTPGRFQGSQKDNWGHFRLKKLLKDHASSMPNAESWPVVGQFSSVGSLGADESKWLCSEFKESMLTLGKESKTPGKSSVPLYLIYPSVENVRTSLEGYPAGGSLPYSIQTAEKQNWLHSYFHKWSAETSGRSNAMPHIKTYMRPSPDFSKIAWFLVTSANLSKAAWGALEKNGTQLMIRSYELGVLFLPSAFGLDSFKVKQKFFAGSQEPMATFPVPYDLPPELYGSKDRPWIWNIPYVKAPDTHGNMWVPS
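Tdp1 1 nM final; 15 min RT w/ cpd; substrate 15 nM, 5 min; beads 10 ug/ml, 10 min; AlphaScreen read. Neg ctrl: no enzyme.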
* marks the source's active call; other numbers are inactive results; ? = inconclusive; · = no result given; ! = a repeat was not active; [ ] = another dose, or the depositor's remark. This is a sample that favours compounds with a hit; in the whole collection about 18% have one here. Unless noted, calls follow the shape of the dose curve; as a rule, active = well fitted curve in the direction sought with a large enough effect; inconclusive = small, poorly fitted or top-dose-only effect, or another doubt; inactive = no such curve, though single readings can be large; an effect the other way counts as inactive or inconclusive.

SMILES	DT40 TDP1 no CPT	IL-1B inflam inh	HepG2 tox	TGFb inhibitor	DT40 TDP1 CPT	TDP1 inh
CCC(=O)N1CCCC(C)(C(=O)Nc2nccc3ccccc23)C1 (stereo not given)	3%	14	-4%	5%	1%	·
C=C(C)C1CC=C(C)/C(=N/NC(=S)Nc2ccccc2)C1 (stereo not given)	6.5µM*	13	10%	5%	12µM*	0%
NC(N)=Nc1nc2ccc([N+](=O)[O-])cc2[nH]1	29µM*	?	-18%	-4%	-17%	11%
Cc1ccc(Cn2cc(/C=C(/C#N)C(=O)Nc3cccc(Cl)c3)c3ccccc32)cc1	?	·	-27%	?	?	-4%[12.3 µM]
Cc1ccc(OCCC(=O)OCC(=O)NC(=O)NC2CCCCC2)cc1	3%	-1	-6%	-27%	-19%	-3%
CCOC(=O)C1CCN(C(c2ccccn2)c2c(C)[nH]c3ccccc23)CC1 (stereo not given)	16µM*	-110*	-9%	?	16µM*	5%
CC(=O)Nc1ccc(S(=O)(=O)Oc2cccc(N3C(=O)C4CC=CCC4C3=O)c2)cc1 (stereo not given)	21µM*	51	-16%	-15%	?	0%
CC(=O)c1ccc(N2CCN(C(=O)c3ccc(Cn4c(=S)[nH]c5ccc(N6CCOCC6)cc5c4=O)cc3)CC2)cc1	2.6µM*	29	19%	-1%	3.3µM*	2%
O=C(OC1Cc2c(O)cc(O)cc2OC1c1cc(O)c(O)c(O)c1-c1c(C2Oc3cc(O)cc(O)c3CC2OC(=O)c2cc(O)c(O)c(O)c2)cc(O)c(O)c1O)c1cc(O)c(O)c(O)c1 (stereo not given)	4%	·	·	·	-3%	·
CCCCCCC(=O)Nc1nc(C)c(-c2csc(Nc3ccccc3OC)n2)s1	21µM*	-1	-8%	?	?	9%
Cc1cc(NC(=O)c2cccc(S(=O)(=O)N3CCCCCC3)c2)n(-c2ccccn2)n1	21µM*	-18	-11%	-5%	?	3%
CCOC(=O)C1CCN(C(=O)c2cc3c(s2)-c2ccccc2OC3)CC1	?	22	-2%	1%	15µM*	·
CSc1nnc(Cn2c(=O)sc3ccccc32)n1-c1cccc(Cl)c1	?	-3	-18%	-20%	?	1%
COc1ccc(N=c2nc(-c3ccc(C)cc3)n(-c3ccccc3)s2)cc1	3.5µM*	·	-62%	3.2µM*	4µM*	5%
O=C(c1sccc1-c1ccccc1)N1CCN(S(=O)(=O)c2ccccc2F)CC1	?	5	-1%	-12%	15µM*	1%[0.505 µM]
Cc1ccc(Cn2c(CN3CCN(c4cccc(Cl)c4)CC3)nc3c2c(=O)n(C)c(=O)n3C)cc1	?	·	-26%	?	18µM*	5%
CCOC(=O)C1=C(C)NC(SCC(=O)OC)=C(C#N)C1c1ccc(C(=O)OC)cc1 (stereo not given)	23µM*!	5	4%	?	?	0%
Cc1cc(=O)n(C2CCS(=O)(=O)C2)[nH]1 (stereo not given)	8%	8	-5%	1%	5%	3%
CCOc1c(S(=O)(=O)NC2CC(C)(C)NC(C)(C)C2)ccc(Cl)c1Cl	?	?	-34%	-14%	?	-3%
Cc1cccc(NC(=O)C2CCN(S(=O)(=O)c3c(C)nn(C)c3C)CC2)n1	-17%	34	-4%	-15%	-11%	3%
CC(=O)N1CCCc2cc(S(=O)(=O)N3CCCC(C(=O)Nc4ccc(F)cc4F)C3)ccc21 (stereo not given)	21µM*	·	-36%	?	?	3%
COc1ccccc1NC(=S)NCc1ccccc1	-5%	-2	2%	0%	-27%	·
O=C(CCCCn1c(=O)c2ccccc2n(Cc2ccccc2F)c1=O)NCc1ccc2c(c1)OCO2	?	·	4%	-2%	-4%	1%
Cc1ccc(-n2cc(CN3CCC(CO)(Cc4cccc(C(F)(F)F)c4)CC3)cn2)cc1	21µM*	-112*	11µM*	?	9.2µM*	·
CC(OC(=O)c1oc2ccccc2c1COc1ccccc1)C(N)=O (stereo not given)	-19%	2	-3%	-12%	?	8%
SMILES	DT40 TDP1 no CPT	IL-1B inflam inh	HepG2 tox	TGFb inhibitor	DT40 TDP1 CPT	TDP1 inh
COc1c2c(cc3c1C(CC(O)Cc1ccccc1)N(C)CC3)OCO2 (stereo not given)	10µM*	-6	-27%	-17%	?	·
CCN(CC(=O)Nc1ccc(OC)cc1)C(=O)Cc1coc2cc(C)c(C)cc12	-18%	-9	11µM*	0%	-14%	2%
CN(CC(=O)Nc1cccc(F)c1)C(=O)c1ccc(COc2ccccc2)o1	?	11	1%	-19%	?	1%
CCOC(=O)c1c(NC(=O)C2CCN(S(=O)(=O)c3cccs3)CC2)sc(C)c1C	?	-3	-5%	9%	?	7%
COc1ccccc1CN1CCCC2(CCN(C(=O)c3ccco3)CC2)C1	-1%	·	·	·	6%	·
Cc1cc(N2CCN(C(C(=O)NC3CCCC3)C(C)(C)C)CC2)c2ccccc2n1 (stereo not given)	12µM*	-7	·	·	?	·
CCOc1ccc(NC(=O)Cc2ccc(-n3c(C)nc4cccnc43)cc2)cc1	?	·	-11%	-1%	?	3%
Cc1c(C(=O)N2c3ccccc3Sc3ccccc32)cccc1[N+](=O)[O-]	26µM*	-14	-1%	0%	?	1%
CC(=O)Nc1cccc(-c2ccnc3c2CC(C)(C(=O)NCCN(C)C)O3)c1 (stereo not given)	-3%	30	0%	-5%	1%	·
O=C(Nc1ccc(S(=O)(=O)NCCc2ccccc2)cc1)c1ccncc1	?	8	-7%	3%	18µM*	-4%
CCCc1ccc(O)c(N=Cc2cc(Br)cc(OCC)c2O)c1	2.6µM*	108	-50%	?	3.7µM*	8%
CC(Sc1nnc(Nc2ccccc2)s1)C(=O)NC1CCCc2ccccc21 (stereo not given)	23µM*	-5	5%	?	?	5%

Compound activity (PubChem)
